Measurements from PubChem BioAssay (NCATS).
Records with an inconclusive call do not appear. Active and inactive are the calls of the source. The call rests on the fitted dose curve; in most records, active means well fitted curve in the direction sought with a large enough effect; inconclusive means small, poorly fitted or top-dose-only effect, or another doubt; inactive means no such curve, though single readings can be large; an effect the other way counts as inactive or inconclusive.

How the values were obtained:
[1] = MultiTox-Fluor Cytotoxicity Assay - LYMP1-002 - Live Cells (AID 955); settings: LYMP1-002 lymphoblastoid live-cell protease fluorescence viability; series mostly up to 46.1 µM
Procedure, shortened: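 Human lymphoblastoid LYMP1-002 cells, 2500/well in complete medium, rested 5 hr at 37 C, then exposed to compounds for 16 hr at 37 C. Live-cell protease cleavage of GF-AFC read by fluorescence (Ex/Em 405/510) after 60 min at room temperature; AC50 from Hill fits.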

[2] = MultiTox-Fluor Cytotoxicity Assay - LYMP1-003 - Dead Cells (AID 961); settings: LYMP1-003 lymphoblastoid cells, dead-cell protease fluorescence; series mostly up to 92.2 µM; further: nearly all actives have a fitted effect of over 70% in size
Procedure, shortened: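 Acute toxicity is scored as increased dead-cell protease activity in human lymphoblastoid LYMP1-003 cells after 16 h compound exposure in complete culture medium. Activity is normalized to DMSO basal and 15 uM tetraoctylammonium bromide as full response.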

[3] = MultiTox-Fluor Cytotoxicity Assay - LYMP1-003 - Live Cells (AID 962); settings: LYMP1-003 lymphoblastoid cells, MultiTox-Fluor live-cell protease fluorescence; series mostly up to 92.2 µM;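 further: cytotoxic hits lower the live-cell protease signal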
Procedure, shortened: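 LYMP1-003 human lymphoblastoid cells (2500/well) in complete medium were preincubated 5 hr at 37 C, then exposed to compounds for 16 hr at 37 C. Live-cell protease cleavage of GF-AFC read by fluorescence (Ex/Em 405/510); AC50 from Hill fits.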

[4] = Cell Viability - LYMP1-003 - Assay at 24 hr (AID 963); settings: LYMP1-003 lymphoblastoid cell viability; series mostly up to 92.2 µM
Procedure, shortened: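 Human lymphoblastoid LYMP1-003 cells (2500/well) were rested 5 hr at 37 C, then exposed to compounds in complete medium for 24 hr at 37 C. Cellular ATP was quantified by CellTiter-Glo luminescence, and AC50 values came from Hill fits of concentration-response data.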

[5] = Cell Viability - LYMP2-013 (AID 970); settings: LYMP2-013 lymphoblastoid cells viability; series mostly up to 92.2 µM; further: nearly all actives have a fitted effect of over 55% in size
Procedure, shortened: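 Human lymphoblastoid cells, 2500/well, were preincubated 5 hr at 37 C, then treated with compounds for 24 hr at 37 C in complete medium. Intracellular ATP was read by CellTiter-Glo luminescence; AC50 from Hill-equation fits of concentration-response data.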

[6] = Cell Viability - LYMP2-015 (AID 971); settings: LYMP2-015 lymphoblastoid cell viability; series mostly up to 92.2 µM; further: nearly all actives have a fitted effect of over 55% in size
Procedure, shortened: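 Human lymphoblastoid cells (2500/well) in complete medium were preincubated 5 hr at 37 C, then compound-treated 24 hr at 37 C. Intracellular ATP was read by CellTiter-Glo luminescence after 30 min at room temperature; AC50 came from Hill-equation concentration-response fits.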

[7] = Cell Viability - LYMP2-019 (AID 973); settings: LYMP2-019 lymphoblastoid cell line viability; series mostly up to 92.2 µM; further: nearly all actives have a fitted effect of over 55% in size
Procedure, shortened: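 Human lymphoblastoid cells were seeded at 2500 cells/well, preincubated 5 hr at 37 C, then exposed to compounds for 24 hr at 37 C in complete medium. Intracellular ATP was measured by CellTiter-Glo luminescence; AC50 from Hill fits.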

[8] = Cell Viability - LYMP2-023 (AID 975); settings: LYMP2-023 lymphoblastoid cell viability; series mostly up to 92.2 µM;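 further: cellular ATP measured by luciferase luminescence as viability proxy; nearly all actives have a fitted effect of over 55% in size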
Procedure, shortened: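 Human lymphoblastoid cells (2500/well) were preincubated 5 hr at 37 C, then exposed to compounds for 24 hr at 37 C in complete medium. Cellular ATP was read by CellTiter-Glo luminescence, and AC50 came from Hill-equation fits.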

[9] = Cell Viability - LYMP2-025 (AID 976); settings: LYMP2-025 lymphoblastoid cell viability; series mostly up to 92.2 µM
Procedure, shortened: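 Human lymphoblastoid LYMP2-025 cells (2500/well) were pre-incubated 5 hr at 37 C, then treated with compounds for 24 hr at 37 C in complete medium. Viability was read as intracellular ATP by CellTiter-Glo luminescence; AC50 from Hill fits.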

[10] = Cell Viability - LYMP2-006 (AID 978); settings: LYMP2-006 lymphoblastoid cell viability, qHTS; series mostly up to 92.2 µM; further: nearly all actives have a fitted effect of over 60% in size
Procedure, shortened: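 Potency values are Hill-fit AC50s for decreases in intracellular ATP (CellTiter-Glo luminescence). LYMP2-006 lymphoblastoid cells, 2500 per well, were exposed to compound in complete culture medium for 24 hr at 37 C.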

[11] = Cell Viability - LYMP2-010 (AID 981); settings: LYMP2-010 lymphoblastoid cell viability, qHTS; series mostly up to 92.2 µM; further: nearly all actives have a fitted effect of over 55% in size
Procedure, shortened: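 Human lymphoblastoid LYMP2-010 cells (2500/well) were preincubated 5 hr at 37 C, then exposed to compounds for 24 hr at 37 C in complete medium. Intracellular ATP was measured by CellTiter-Glo luminescence after 30 min at room temperature; AC50 from Hill-fitted concentration-response.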

[12] = Cell Viability - LYMP2-012 (AID 982); settings: LYMP2-012 lymphoblastoid cell viability qHTS; series mostly up to 92.2 µM
[13] = Cell Viability - LYMP2-014 (AID 983); settings: LYMP2-014 lymphoblastoid cells, viability qHTS; series mostly up to 92.2 µM; further: nearly all actives have a fitted effect of over 50% in size
Procedure, shortened: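 Human lymphoblastoid cells (2500/well) were pre-incubated 5 hr at 37 C, then exposed to compounds in complete medium for 24 hr at 37 C. Intracellular ATP was read by CellTiter-Glo luminescence after 30 min at room temperature; AC50 from Hill fits.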

[14] = Cell Viability - LYMP2-016 (AID 984); settings: LYMP2-016 lymphoblastoid cell viability, qHTS; series mostly up to 92.2 µM; further: nearly all actives have a fitted effect of over 55% in size
Procedure, shortened: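 Cytotoxicity was scored by luminescent ATP content (CellTiter-Glo) after 24 h compound exposure at 37 C of a human lymphoblastoid line at 2500 cells/well. Concentration-response data were fitted to the Hill equation for AC50.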

[15] = Cell Viability - LYMP2-018 (AID 985); settings: LYMP2-018 lymphoblastoid cells, viability (qHTS); series mostly up to 92.2 µM;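 further: compound exposure lasted 24 hr at 37 °C; nearly all actives have a fitted effect of over 50% in size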
Procedure, shortened: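 Human lymphoblastoid cells (2500/well) were pre-incubated 5 hr at 37 C, then exposed to compounds for 24 hr at 37 C in complete medium. Viability was read as intracellular ATP by CellTiter-Glo luminescence; AC50 values came from Hill-equation fits.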

[16] = Cell Viability - LYMP2-024 (AID 988); settings: LYMP2-024 lymphoblastoid cell viability; series mostly up to 92.2 µM; further: nearly all actives have a fitted effect of over 60% in size
Procedure, shortened: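 Human lymphoblastoid cells (2500/well) in complete medium were preincubated 5 hr at 37 C, then exposed to compounds for 24 hr at 37 C. Intracellular ATP was read by CellTiter-Glo luminescence; AC50 from Hill-equation fits of concentration-response data.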

[17] = Cell Viability - LYMP2-026 (AID 989); settings: LYMP2-026 lymphoblastoid cell viability, qHTS; series mostly up to 92.2 µM; further: nearly all actives have a fitted effect of over 50% in size
Procedure, shortened: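 Human lymphoblastoid cells (2500/well) in complete medium were preincubated 5 hr at 37 C, then exposed to compounds for 24 hr at 37 C. Cellular ATP was read by CellTiter-Glo luminescence; AC50 from Hill-equation fits of concentration-response data.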

[18] = Cell Viability - LYMP1-002 - Assay at 24 hr (AID 993); settings: LYMP1-002 lymphoblastoid cells viability; series mostly up to 92.2 µM
Procedure, shortened: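 Human lymphoblastoid LYMP1-002 cells, 2500/well in complete medium, were treated with compounds for 24 h at 37 C; intracellular ATP was read by CellTiter-Glo luminescence. AC50 values came from Hill-equation fits of qHTS concentration-response data.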

[19] = Cell Viability - LYMP1-002 - Assay at 40 hr (AID 994); settings: LYMP1-002 lymphoblastoid cell viability; series mostly up to 92.2 µM; further: nearly all actives have a fitted effect of over 60% in size
Procedure, shortened: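 Human lymphoblastoid cells, 2500/well in complete medium, were preincubated 5 hr at 37 C, then exposed to compounds for 40 hr at 37 C. Intracellular ATP was read by CellTiter-Glo luminescence after 30 min at room temperature; AC50 from Hill-equation fits.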

[20] = Confirmatory screen GU Rhodamine qHTS for Zika virus inhibitors qHTS (AID 1347157); settings: purified enzyme assay, Rhodamine110 substrate fluorescence, 15 min; series mostly up to 114 µM; further: nearly all actives have a fitted effect of over 70% in size
Procedure, shortened: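 Unlinked NS2B/NS3, 25 nM; Rhod110 peptide, 1.5 microM; compounds, up to 114 microM. Reaction run 15 min at RT in 10 mM Tris-HCl pH 8.0, 0.01% Tween 20; kinetic fluorescence change fitted with a 4-parameter Hill model.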

Measured: Potency

CC(C)(c1ccc(OCC2CO2)cc1)c1ccc(OCC2CO2)cc1 (stereo not given)
not listed: [20]
inactive: all other assays above

O=C(O)c1ccccc1-c1c2cc(Br)c(=O)cc-2oc2[c]([Hg])c(O)c(Br)cc12
inactive: [20]
